PubChem BioAssay AID624305 (National Center for Advancing Translational Sciences (NCATS), 2012)
Records with an inconclusive call do not appear. Active and inactive are the calls of the source. Calls follow the shape of the dose curve; as a rule, active = well fitted activation curve with a large enough effect; inconclusive = small, poorly fitted or top-dose-only effect; inactive = no such curve, though single readings can be large or run the other way.

Assay: qHTS assay for re-activators of p53 using a Luc reporter: Hit Validation; also: nearly all actives have a fitted effect of over 75% in size
Conditions: p53-responsive luciferase reporter cells, luminescence, H1299 line expressing heat-sensitive Ala138Val p53; series mostly up to 46.1 µM
Method in brief: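 H1299 (p53-null) cells stably carrying p53-A138V and a BP100-luciferase reporter, 1000 cells/well, treated 24 h at 37 deg C. Compounds at several concentrations, 1:5 dilution; nocodazole control; luminescence read after 10 min with detection reagent.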
Potency is read from the fitted curve at half-maximal effect.

SMILES | Potency
NS(=O)(=O)c1ccc(CCNCc2cccnc2)cc1 | inactive
Clc1ccc(OCc2nc(-c3ccccn3)no2)c(Br)c1 | 1030 nM (active)
O=C(Nc1ccc(N2CCCCCC2)cc1)c1ccc[nH]1 | 1160 nM (active)
O=C(Nc1nnc(-c2cccs2)o1)c1cccc(Oc2ccccc2)c1 | inactive
Cc1ccc2cc(CCNC(=O)c3ccco3)c(=O)[nH]c2c1C | 2310 nM (active)
O=C(C1CCCN1S(=O)(=O)c1ccc(Cl)cc1)N1CCOCC1 (centres undefined) | inactive
CN(C)c1ccc(/C=N/N=C/c2ccccc2O)cc1 | 461 nM (active)
Cc1ccc(-c2nnc(Oc3cccc(C)c3)c3ccccc23)cc1 | 7310 nM (active)
COC(=O)Cc1n[nH]c(=S)[nH]c1=O | inactive
COc1ccc(C(=O)N=c2nc3ccccn3s2)cc1 | 92 nM (active)
Clc1ccc(-c2nnc(SCc3ccon3)o2)c(Cl)c1 | 366 nM (active)
CC(C)c1ccc(C(O)c2nc3ccccc3n2C)cc1 (centres undefined) | inactive
CC(/C=N/Nc1nc2ccccc2[nH]1)=C\c1ccccc1 | 651 nM (active)
CCCN1CCC(NC(=O)Cc2ccc(C)cc2)CC1 | inactive
CCN1CCN(CC(=O)Nc2nc3ccc(C)cc3s2)CC1 | inactive
CCCOc1ccc(-c2cc3onc(-c4ccccc4)c3c(=O)n2C)cc1 | 5800 nM (active)
C/C(=N\NC(=O)c1ccc(F)cc1)c1ccccn1 | 2060 nM (active)
Cc1cccc(C(=O)OCC(=O)N2CCCCCC2)c1O | 5170 nM (active)
O=C(N/N=C/c1ccccc1O)C1CC(=O)N(c2ccc(Cl)cc2)C1 (centres undefined) | inactive
